Measurements: PubChem BioAssay AID624389 (National Center for Advancing Translational Sciences (NCATS), 2012)
Activity calls are given as the source filed them. Calls follow the shape of the dose curve; as a rule, active = well fitted curve in the direction sought with a large enough effect; inactive = no such curve, though single readings can be large or run the other way.

molecular target: Pyruvate kinase PKM (Homo sapiens) (UniProt P14618); test: qHTS for Activators of Human Muscle Isoform 2 Pyruvate Kinase: Extended Characterization Using A Lactate Dehydrogenase (LDH) Assay Probe 2; details: purified hPK-M2, LDH-coupled NADH fluorescence kinetic
From the text: Human pyruvate kinase muscle 2 (hPK-M2)enzyme was supplied as a highly purified (>95% pure) preparation from Harvard Medical School and a secondary assay was used to evaluate compounds. This assay couples the formation of pyruvate from hPK-M2 using lactate dehydrogenase (LDH) and NADH. The depletion of NADH is followed in a fluorescent-based kinetic assay that follows the formation of pyruvate to lactate, as catalyzed LDH (described by Hannaert et al., 2002)1 Pyruvate kinase substrates, PEP and ADP, were present in the assay at 0.1 mM and 4 mM respectively. In this kinetic assay initial rates were determined by following the fluorescence of NADH depletion. NIH Chemical Genomics Center [NCGC] NIH Molecular Libraries Probe Centers Network [MLPCN] MLPCN Grant: MH085679 Assay Submitter (PI): Matthew G. Vander Heiden, Harvard Medical School
Three uL of substrate mix (final concentration, 50 mM Tris-Cl pH 8.0, 200 mM KCl, 15 mM MgCl2, 0.1 mM PEP, 4.0 mM ADP, and 0.2 mM NADH) was dispensed into black-solid 1536 well plates. 23 nL of compounds were delivered by a pin tool and 1 uL of enzyme mix (final concentrations, 10 nM hPK-M2 and 1 uM of LDH) was added. Plates were immediately placed in ViewLux (Perkin Elmer) and NADH fluorescence was determined at 30 second exposure intervals for between 3 and 6 minutes. Data were normalized to the uninhibited and EC100 activation using known activators such as fructose-bis-phosphate.

Chain of Pyruvate kinase PKM (Homo sapiens) (P14618 whole entry, looked up, canonical isoform): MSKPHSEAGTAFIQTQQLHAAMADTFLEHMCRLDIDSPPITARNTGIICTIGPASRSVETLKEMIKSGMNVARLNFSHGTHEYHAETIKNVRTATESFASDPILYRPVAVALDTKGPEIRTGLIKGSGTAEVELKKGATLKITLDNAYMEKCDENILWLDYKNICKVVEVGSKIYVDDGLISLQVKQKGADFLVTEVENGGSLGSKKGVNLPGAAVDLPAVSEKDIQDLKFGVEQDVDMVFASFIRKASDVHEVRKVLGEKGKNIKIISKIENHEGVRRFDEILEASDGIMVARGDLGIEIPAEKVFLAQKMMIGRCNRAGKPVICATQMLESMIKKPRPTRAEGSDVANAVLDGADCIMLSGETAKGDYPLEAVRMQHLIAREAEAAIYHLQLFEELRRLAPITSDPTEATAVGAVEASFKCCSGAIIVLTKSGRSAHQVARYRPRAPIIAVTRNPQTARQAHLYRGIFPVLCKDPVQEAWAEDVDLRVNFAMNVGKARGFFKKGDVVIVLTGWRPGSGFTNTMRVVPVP

Potency, active:
COc1cccc(Cn2ncc3c4sc(S(C)=O)cc4n(C)c3c2=O)c1 (stereo not drawn) 410 nM
Cc1ccc(NS(=O)(=O)c2ccc3c(c2)CCC(=O)N3)cc1C 146 nM
O=S(=O)(c1ccc2c(c1)OCCO2)N1CCN(S(=O)(=O)c2c(F)cccc2F)CC1 178 nM
